According to the supplement of paper PMC10646978:
± gives the standard deviation.

Experiments:
Settings in all cases: modulator concentration 10 µM
[1] = test system: RAW-Dual (murine macrophage reporter line); test: NF-kB reporter (SEAP) activity fold change vs agonist alone; higher = enhanced NF-kB activity
Method in brief: (§1)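 RAW-Dual murine macrophage reporter cells were seeded at 50 000 per well in 384-well plates and pre-incubated 1 hour at 37 °C with compound pin-transferred to 10 μM final. After 1 hour, a PRR agonist was added and cells incubated overnight. Supernatant NF-κB (SEAP, QUANTI-Blue, 620 nm absorbance) and IRF (Lucia luciferase, QUANTI-Luc, luminescence) signals were divided by the mean agonist-only control on the same plate to give fold change. Two replicate plates were averaged, with errors by propagation.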

[2] = test system: RAW-Dual (murine macrophage reporter line); test: IRF reporter (Lucia luciferase) activity fold change vs agonist alone; higher = enhanced IRF activity
Method in brief: as §1

[3] = test system: RAW-Dual (murine macrophage reporter line); test: viability score (confluency relative to resting cells, overnight) (fraction); higher = more viable, active = viable (0.7 or more)
Method in brief: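 RAW-Dual macrophages in 384-well plates were incubated overnight with compound, final concentration 10 μM. Confluency images from IncuCyte were processed in IncuCyte software into two masks covering all imaged wells. The viability score is each well's confluency relative to resting cells, and a compound met the cutoff when both masks exceeded 70% of resting cells.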

[4] = agonist: CpG ODN 1826 0.5 ug/mL

O=C1NC(=O)C(=CNc2ccccc2C(F)(F)F)C(=O)N1 was tested, and the NF-kB reporter [1, 4] was 1.13 ± 0.11, the NF-kB reporter ([1]; agonist: LPS 0.1 ug/mL) was 0.946 ± 0.11 and the NF-kB reporter ([1]; agonist: MPLA […]) was 1.04 ± 0.1. The IRF reporter ([2]; agonist: 3'3'-cGAMP 10 ug/mL) was 1.02 ± 0.034, the IRF reporter ([2]; agonist: LPS 0.1 ug/mL) was 1.21 ± 0.24 and the IRF reporter ([2]; agonist: MPLA […]) was 1.2 ± 0.2. For the same compound, the viability score [3] was 1.02 (active).

COc1ccc(-n2c(C)nc3ccc(NC(=O)CC4CCCC4)cc3c2=O)cc1 gave an NF-kB reporter [1, 4] of 1.14 ± 0.14, an NF-kB reporter ([1]; agonist: LPS 0.1 ug/mL) of 1.06 ± 0.13 and an NF-kB reporter ([1]; agonist: MPLA […]) of 0.932 ± 0.075. It also gave an IRF reporter ([2]; agonist: 3'3'-cGAMP 10 ug/mL) of 0.946 ± 0.048, an IRF reporter ([2]; agonist: LPS 0.1 ug/mL) of 0.925 ± 0.073 and an IRF reporter ([2]; agonist: MPLA […]) of 0.875 ± 0.15. For the same compound, the viability score [3] was 1.01 (active).

For CC(=O)Nc1ccc(C(=O)NCC#CCN(C)C)cc1, the NF-kB reporter [1, 4] was 0.899 ± 0.04, the NF-kB reporter ([1]; agonist: LPS 0.1 ug/mL) was 0.879 ± 0.083 and the NF-kB reporter ([1]; agonist: MPLA […]) was 1.07 ± 0.058. For the same compound, the IRF reporter ([2]; agonist: 3'3'-cGAMP 10 ug/mL) was 1.04 ± 0.057, the IRF reporter ([2]; agonist: LPS 0.1 ug/mL) was 1.17 ± 0.29 and the IRF reporter ([2]; agonist: MPLA […]) was 1.3 ± 0.45. For the same compound, the viability score [3] was 1 (active).

With COc1ccc2c3c([nH]c2c1)C(C)=NCC3 the NF-kB reporter [1, 4] was 0.359 ± 0.089, the NF-kB reporter ([1]; agonist: LPS 0.1 ug/mL) was 0.917 ± 0.046 and the NF-kB reporter ([1]; agonist: MPLA […]) was 0.852 ± 0.054. For the same compound, the IRF reporter ([2]; agonist: 3'3'-cGAMP 10 ug/mL) was 0.778 ± 0.038, the IRF reporter ([2]; agonist: LPS 0.1 ug/mL) was 0.771 ± 0.17 and the IRF reporter ([2]; agonist: MPLA […]) was 0.793 ± 0.15. For the same compound, the viability score [3] was 1 (active).

With CC(C)c1ccc2c(c1O)CCC1C3=C(CCC21C)C(=O)OC3 (stereo not drawn) the NF-kB reporter [1, 4] was 0.921 ± 0.072, the NF-kB reporter ([1]; agonist: LPS 0.1 ug/mL) was 0.815 ± 0.11 and the NF-kB reporter ([1]; agonist: MPLA […]) was 0.986 ± 0.093. It also gave an IRF reporter ([2]; agonist: 3'3'-cGAMP 10 ug/mL) of 0.939 ± 0.029, an IRF reporter ([2]; agonist: LPS 0.1 ug/mL) of 1.11 ± 0.19 and an IRF reporter ([2]; agonist: MPLA […]) of 1.23 ± 0.26. The viability score [3] was 1.03 (active).

Compound O=C1NC(=O)C(C(CC(=O)c2ccccc2)c2ccccc2)C(=O)N1 (stereo not drawn) has an NF-kB reporter [1, 4] of 1.04 ± 0.093, an NF-kB reporter ([1]; agonist: LPS 0.1 ug/mL) of 0.984 ± 0.076 and an NF-kB reporter ([1]; agonist: MPLA […]) of 0.93 ± 0.035. For the same compound, the IRF reporter ([2]; agonist: 3'3'-cGAMP 10 ug/mL) was 0.942 ± 0.12, the IRF reporter ([2]; agonist: LPS 0.1 ug/mL) was 1.02 ± 0.045 and the IRF reporter ([2]; agonist: MPLA […]) was 0.931 ± 0.14. For the same compound, the viability score [3] was 1 (active).

Work on COc1ccc(CCNCc2ccc3ccccc3c2)cc1 yielded an NF-kB reporter [1, 4] of 0.853 ± 0.068, an NF-kB reporter ([1]; agonist: LPS 0.1 ug/mL) of 0.755 ± 0.051 and an NF-kB reporter ([1]; agonist: MPLA […]) of 1.65 ± 0.11. It also gave an IRF reporter ([2]; agonist: 3'3'-cGAMP 10 ug/mL) of 0.88 ± 0.06, an IRF reporter ([2]; agonist: LPS 0.1 ug/mL) of 0.98 ± 0.13 and an IRF reporter ([2]; agonist: MPLA […]) of 2.58 ± 0.29. For the same compound, the viability score [3] was 0.123 (inactive).

In the case of C=C(C)C1Cc2c(ccc3c2OC2COc4cc(OC)c(OC)cc4C2C3=O)O1 (stereo not drawn), the NF-kB reporter [1, 4] is reported as 1.6 ± 0.13, the NF-kB reporter ([1]; agonist: LPS 0.1 ug/mL) is reported as 1.02 ± 0.1 and the NF-kB reporter ([1]; agonist: MPLA […]) is reported as 1.75 ± 0.18. For the same compound, the IRF reporter ([2]; agonist: 3'3'-cGAMP 10 ug/mL) was 0.515 ± 0.028, the IRF reporter ([2]; agonist: LPS 0.1 ug/mL) was 1.64 ± 0.27 and the IRF reporter ([2]; agonist: MPLA […]) was 2.07 ± 0.4. For the same compound, the viability score [3] was 0.924 (active).

In the case of C[C@@H]1CC[C@H]2[C@@H](C)C(=O)O[C@@H]3O[C@@]4(C)CC[C@@H]1[C@]32OO4, the NF-kB reporter [1, 4] is reported as 0.961 ± 0.086, the NF-kB reporter ([1]; agonist: LPS 0.1 ug/mL) is reported as 0.916 ± 0.052 and the NF-kB reporter ([1]; agonist: MPLA […]) is reported as 1.11 ± 0.11. For the same compound, the IRF reporter ([2]; agonist: 3'3'-cGAMP 10 ug/mL) was 1.04 ± 0.048, the IRF reporter ([2]; agonist: LPS 0.1 ug/mL) was 1.13 ± 0.065 and the IRF reporter ([2]; agonist: MPLA […]) was 1.17 ± 0.099. For the same compound, the viability score [3] was 0.985 (active).

Compound O=C1NC(=O)N(c2ccccc2F)C(=O)C1=Cc1cc(Cl)ccc1OCc1ccc([N+](=O)[O-])cc1 has an NF-kB reporter [1, 4] of 0.892 ± 0.071, an NF-kB reporter ([1]; agonist: LPS 0.1 ug/mL) of 1.05 ± 0.078 and an NF-kB reporter ([1]; agonist: MPLA […]) of 0.744 ± 0.045. For the same compound, the IRF reporter ([2]; agonist: 3'3'-cGAMP 10 ug/mL) was 0.741 ± 0.018, the IRF reporter ([2]; agonist: LPS 0.1 ug/mL) was 0.972 ± 0.087 and the IRF reporter ([2]; agonist: MPLA […]) was 0.855 ± 0.16. For the same compound, the viability score [3] was 1.01 (active).

COc1ccc(C(CN(C)C)C2(O)CCCCC2)cc1.Cl (stereo not drawn) gave an NF-kB reporter [1, 4] of 1.07 ± 0.08, an NF-kB reporter ([1]; agonist: LPS 0.1 ug/mL) of 1.06 ± 0.1 and an NF-kB reporter ([1]; agonist: MPLA […]) of 0.971 ± 0.056. For the same compound, the IRF reporter ([2]; agonist: 3'3'-cGAMP 10 ug/mL) was 1.07 ± 0.22, the IRF reporter ([2]; agonist: LPS 0.1 ug/mL) was 0.867 ± 0.052 and the IRF reporter ([2]; agonist: MPLA […]) was 0.928 ± 0.081. The viability score [3] was 1 (active).

Compound COc1cc2c(c(OC)c1OC)-c1ccc(OC)c(=O)cc1C(NC(C)=O)CC2 (stereo not drawn) has an NF-kB reporter [1, 4] of 2.37 ± 0.14, an NF-kB reporter ([1]; agonist: LPS 0.1 ug/mL) of 1.47 ± 0.092 and an NF-kB reporter ([1]; agonist: MPLA […]) of 2.59 ± 0.15. For the same compound, the IRF reporter ([2]; agonist: 3'3'-cGAMP 10 ug/mL) was 0.0948 ± 0.0032, the IRF reporter ([2]; agonist: LPS 0.1 ug/mL) was 1.87 ± 0.21 and the IRF reporter ([2]; agonist: MPLA […]) was 2.02 ± 0.27. The viability score [3] was 0.673 (inactive).

With Cc1cccc2sc(NC(=O)c3cccn(Cc4ccc(Br)cc4)c3=O)nc12 the NF-kB reporter [1, 4] was 1.06 ± 0.12, the NF-kB reporter ([1]; agonist: LPS 0.1 ug/mL) was 1.13 ± 0.096 and the NF-kB reporter ([1]; agonist: MPLA […]) was 1.02 ± 0.15. For the same compound, the IRF reporter ([2]; agonist: 3'3'-cGAMP 10 ug/mL) was 1.04 ± 0.052, the IRF reporter ([2]; agonist: LPS 0.1 ug/mL) was 1.32 ± 0.084 and the IRF reporter ([2]; agonist: MPLA […]) was 1.12 ± 0.085. For the same compound, the viability score [3] was 1 (active).

CC[N+]1(C)CCCC(OC(=O)C(O)(c2ccccc2)c2ccccc2)C1 (stereo not drawn) [Prestw-760] showed an NF-kB reporter [1, 4] of 0.921 ± 0.061, an NF-kB reporter ([1]; agonist: LPS 0.1 ug/mL) of 0.955 ± 0.092 and an NF-kB reporter ([1]; agonist: MPLA […]) of 0.966 ± 0.073. For the same compound, the IRF reporter ([2]; agonist: 3'3'-cGAMP 10 ug/mL) was 0.952 ± 0.038, the IRF reporter ([2]; agonist: LPS 0.1 ug/mL) was 1.13 ± 0.09 and the IRF reporter ([2]; agonist: MPLA […]) was 0.973 ± 0.18. The viability score [3] was 0.994 (active).
